Most compounds without a hit are left out; they make up all but 0.29% or so of the library.
Vc quorum ag-1 – induces V. cholerae light production without autoinducers | V. cholerae BH1578 lux reporter, luminescence, 6 h | activation, % at 18.7 µM | 350,000 tested, 0.16% active; in the data active = activation mostly above about 9.7%, no sharp cut-off; inconclusive = no clear call, values can overlap the other calls; inactive = mostly below about 3.7%
Mtb hypoxia inh – Mtb hypoxia fluorescent reporter inhibition; 300,000 tested, 0.1% active; M. tuberculosis hypoxia-regulated fluorescent reporter, fluorescence; fluorescence inhibition, % (concentration not given with the values); in the data active = fluorescence inhibition mostly above about 23%, no sharp cut-off; inactive = mostly below about 17%
Y pestis TopoI – blocks Yersinia pestis topoisomerase I activity; Y. pestis Topo-I cleavage product accumulation, plate reader; activity, % at 10 µM; 360,000 tested, 0.064% active; in the data active = activity above about 50%, passing the limit was not always enough; inconclusive = no clear call, values can overlap the other calls
Vc quorum ag-2 – inducers of V. cholerae quorum light production without autoinducers; shares compounds with Vc quorum ag-1; V. cholerae BH1578 lux reporter, luminescence, 6 h; activation, % at 50 µM; 620 tested, under 10 active; AID 602243; call rule not given here
HeLa 24h tox – HeLa cell viability loss at 24 h | shares compounds with Vc quorum ag-1 | CellTiter-Glo ATP luminescence | activity change, negative = cytotoxicity, % at 35 µM | 25 tested, under 10 active;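 active = signal drop with fitted half-maximal concentration at or below twice the highest valid dose; inconclusive = flat curve with 30 to 70% loss, or poor fit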
Each line names hits and unclear results; the compound was inactive in the other large screens (follow-up assays come after a bar, where shown).

CN(CC(=O)Nc1ccc(F)c(F)c1F)C(=O)C1CCCO1 (configuration not stated)	none
Cc1ccc(C(=O)NCCNC(=O)c2ccco2)cc1C	none
O=C1OC(c2ccc3c(c2)OCO3)N(C(=O)c2ccc(Cl)c(Cl)c2)c2ccccc21 (configuration not stated)	none (no result: Mtb hypoxia inh)
N#Cc1ccc(-c2nc3ccc(Br)cc3c(=O)n2O)cc1	none
O=C(CSc1ccc(-c2cccnc2)nn1)Nc1ccc(F)cc1	none
CCOc1ccc(CNc2nnnn2C)cc1	Vc quorum ag-1 active | Vc quorum ag-2 inactive
O=C(NN=Cc1ccccc1)C1CCCN1C(=O)c1cc([N+](=O)[O-])cc([N+](=O)[O-])c1 (configuration not stated)	none (no result: Vc quorum ag-1, Y pestis TopoI)
CCCC(O)=C1C(=O)CC(c2ccccc2)CC1=NCCc1c(C)[nH]c2ccccc12 (configuration not stated)	none (no result: Vc quorum ag-1, Y pestis TopoI)
CCC(=O)Nc1nnc(SCC(=O)Nc2ccc3c(c2)OCCO3)s1	none
CCOC(=O)c1c(-c2ccccc2)oc2cc(CN(C)C)c(O)c(CN(C)C)c12	none
CCOc1ccc(CNC(=O)c2ccco2)cc1	Vc quorum ag-1 60 | Vc quorum ag-2 inactive
Cc1ccc(CNC(=O)c2cc(=O)c3ccccc3o2)cc1	none
O=C(Nc1c(F)c(F)c(F)c(F)c1F)C1CCCCC1	none | Vc quorum ag-2 inactive
S=C(c1ccc(N2CCOCC2)cc1)N1CCCCC1	Vc quorum ag-1 20 (no result: Mtb hypoxia inh) | Vc quorum ag-2 inactive
CCN(CC)C(=O)CSc1nnc(-c2ccco2)o1	none (no result: Vc quorum ag-1)
CCOc1ccccc1NC(=O)COC(=O)c1cc(C)oc1C	none (no result: Vc quorum ag-1)
COc1ccccc1NC(=O)COC(=O)c1oc2ccccc2c1C	Vc quorum ag-1 26 | Vc quorum ag-2 inactive | HeLa 24h tox inactive
CCC1=NN2C(=N)C(=Cc3cccn3-c3ccc(OC)cc3)C(=O)N=C2S1	none (no result: Vc quorum ag-1, Y pestis TopoI)
COc1ccc(Cl)cc1S(=O)(=O)NCCCn1ccnc1	none
CCON=C(N)c1[nH]ncc1Br	none (no result: Vc quorum ag-1, Y pestis TopoI)
CC1CN(C(=O)CCCN2C(=O)c3ccccc3C2=O)CC(C)O1 (configuration not stated)	none
CC(CC(=O)NCc1ccco1)=NNC(=O)c1ccc(Cl)cc1Cl	none (no result: Vc quorum ag-1, Y pestis TopoI)
O=C(NN=Cc1cc(Cl)ccc1O)C(=O)Nc1ccccc1OC(F)(F)C(F)F	none (no result: Vc quorum ag-1, Y pestis TopoI)
COC(=O)Nc1ccc(S(=O)(=O)NCCCCCC(=O)O)cc1	none
COc1ccccc1NC(=O)COC(=O)c1ccc2c(c1)OCCO2	Vc quorum ag-1 52 | Vc quorum ag-2 inactive
CCOC1(c2ccccc2)CC1C(=O)NN=Cc1cccc([N+](=O)[O-])c1 (configuration not stated)	none (no result: Vc quorum ag-1, Y pestis TopoI)
O=[N+]([O-])c1ccc(N2CCOCC2)c2c1no[n+]2[O-]	Vc quorum ag-1 35 (no result: Mtb hypoxia inh) | Vc quorum ag-2 inactive
CCc1ccc(C(=O)OCC(=O)N2CCCCCC2)cc1	none
CC(C)[C@H](NC(=O)c1ccccc1F)C(=O)NC1CCCCC1	none
OCCSc1nncn1N=Cc1c[nH]c2ccccc12	none (no result: Vc quorum ag-1, Y pestis TopoI)
CCOC=NNc1nc(C(F)(F)F)nc2c1cnn2Cc1ccccc1	none (no result: Vc quorum ag-1, Y pestis TopoI)
Cc1ccsc1C(=O)OCC(=O)Nc1c(Cl)cccc1C(F)(F)F	none
COc1ccccc1C(=O)NC(=O)COC(=O)CNC(=O)c1ccc(Cl)cc1Cl	none
CCOc1ccc(CN(C)C(=O)CCNC(=O)c2ccco2)cc1	none
CN(C)CC(C)(C)CNC(=O)c1cc(=O)c2ccccc2o1	none | Vc quorum ag-2 inactive
CC1CN(C(C)CO)C(=O)c2cc(NC(=O)c3ccncc3)ccc2OC1CN(C)S(=O)(=O)c1ccc(F)cc1 (configuration not stated)	none (no result: Vc quorum ag-1, Y pestis TopoI)
O=C(NCc1ccccc1)c1ccco1	none (not shown: Mtb hypoxia inh)
CCc1ccc(OCCNC(=O)c2ccco2)cc1	none (no result: Vc quorum ag-1) | Vc quorum ag-2 inactive
Nc1nc(SCc2nc3sc4c(c3c(=O)[nH]2)CCCC4)n[nH]1	Vc quorum ag-1 31 | Vc quorum ag-2 inactive
COC(=O)C1=C(c2ccc(S(C)(=O)=O)cc2)CC2CCC1N2C(=O)NC(C)C (configuration not stated)	none (no result: Vc quorum ag-1, Y pestis TopoI)
Cn1nnnc1NCc1cccc(Cl)c1	none
COC1=CC(=Cc2c(O)c(C#N)c3ccccn23)C=CC1=O	none (no result: Vc quorum ag-1, Y pestis TopoI)
O=C(Nc1c(F)c(F)c(F)c(F)c1F)NC1CCCCC1	none (no result: Vc quorum ag-1)
COc1ccccc1NC(=O)c1oc2ccccc2c1C	none (no result: Mtb hypoxia inh)
CC1(C)CC1C(=O)NC(=CCCCCSCC(N)C(=O)O)C(=O)O (configuration not stated)	none (no result: Vc quorum ag-1, Y pestis TopoI)
Cc1ccc(C)c(N(C(=O)Cn2nnc(-c3cccs3)n2)C(C(=O)NC2CC2)c2ccc(C)o2)c1 (configuration not stated)	Vc quorum ag-1 829 | Vc quorum ag-2 inactive
CCOC(=O)c1c(NC(=O)COC(=O)Cc2c[nH]c3ccccc23)sc(C(=O)N(C)C)c1C	none | Vc quorum ag-2 inactive
CC(=NNC(=O)CNc1cccc2ccccc12)c1ccc(Br)s1	none (no result: Vc quorum ag-1, Y pestis TopoI)
Cc1cc(C2=CC(=O)C[C@H](c3ccc(F)cc3)C2)ccc1F	Y pestis TopoI inconclusive (no result: Mtb hypoxia inh)
NS(=O)(=O)c1ccc(NC(=O)NC2CCCCC2)cc1	Vc quorum ag-1 32 (no result: Mtb hypoxia inh) | Vc quorum ag-2 inactive
COc1ccc(C(=O)COC(=O)CNC(=O)c2ccc(Cl)cc2Cl)c(OC)c1	none | Vc quorum ag-2 inactive
CCOc1ccc(C(=O)OCC(=O)N2CCCC2)cc1	Vc quorum ag-1 25 | Vc quorum ag-2 inactive
CCOC(=O)N1CCC(NC(=O)C2CCN(C(=O)N3CC(C)Oc4ccccc43)CC2)CC1 (configuration not stated)	none
O=C(N/N=C/c1cccc(OC(=O)c2ccco2)c1)c1ccc(F)cc1	none (no result: Mtb hypoxia inh)
O=C(NCc1cccc(F)c1)Nc1nnc([C@H]2C[C@H](O)[C@@H](CO)O2)s1	none (no result: Mtb hypoxia inh)
O=C(NCCOc1ccc(Cl)cc1)c1ccco1	Vc quorum ag-1 425 | Vc quorum ag-2 inactive
CCOC1OC(C(=O)N2CCN(Cc3ccc4c(c3)OCO4)CC2)=CC(c2ccc(C(F)(F)F)cc2)C1CCCO (configuration not stated)	none (no result: Vc quorum ag-1, Y pestis TopoI)
CCN(CC)Cc1cc(C(=O)O)c(-c2ccccc2)o1	none
CN1CC2C3C(=O)N(C)C(=O)C3[C@](Cc3ccccc3)(C1=O)N2C(=O)c1ccccc1 (some centres not stated)	none (no result: Vc quorum ag-1, Y pestis TopoI)
NC(Cc1ccccc1)C(=O)N1CCCCC1 (configuration not stated)	none
Cc1ccc(S(=O)(=O)N(C)c2nc3ccccc3[nH]c2=S)cc1	none
O=[N+]([O-])c1ccc(N2CCOCC2)c2cccnc12	none
Cn1cc(C(=O)OCC(=O)NC2CCCCC2)c2ccccc21	none
Cc1ccc(OCCNC(=O)c2cccc(C)c2)cc1	Vc quorum ag-1 active | Vc quorum ag-2 inactive | HeLa 24h tox inactive
CCCCOCC(O)CN1CCN(C(C)=O)CC1 (configuration not stated)	none | Vc quorum ag-2 inactive
Oc1ccc(C(=S)N2CCCCC2)cc1	none (no result: Vc quorum ag-1)
COc1ccc(OC)c(NC(=O)Nc2cccc(Cn3cccn3)c2)c1	none | Vc quorum ag-2 inactive
Cc1cccc(C(=O)N2c3ccccc3C(=O)OC2c2ccc3c(c2)OCO3)c1 (configuration not stated)	Vc quorum ag-1 32 (no result: Mtb hypoxia inh) | Vc quorum ag-2 inactive
COc1ccc(Cl)cc1S(=O)(=O)NC(C)C(=O)NCCCn1ccnc1 (configuration not stated)	none | Vc quorum ag-2 inactive
C=C1c2nc3ccccc3n2C=C(c2ccc(C)cc2)N1c1ccccc1	none (no result: Vc quorum ag-1, Mtb hypoxia inh)
O=C(N[C@H]1C/C=C\C[C@@H](CC(=O)N(CCO)Cc2ccccc2)C(=O)NC[C@H](c2ccccc2)OC1=O)OCC1c2ccccc2-c2ccccc21	none (no result: Mtb hypoxia inh)

Compound activity as filed in PubChem.
